Experimental findings from ChEMBL document CHEMBL3433997, “St. Jude Leishmania screening dataset” (2016) are described below.

Each structure is given as a SMILES string.

Sequence of Solute carrier family 2, facilitated glucose transporter member 1 (Homo sapiens) (P11166 whole entry): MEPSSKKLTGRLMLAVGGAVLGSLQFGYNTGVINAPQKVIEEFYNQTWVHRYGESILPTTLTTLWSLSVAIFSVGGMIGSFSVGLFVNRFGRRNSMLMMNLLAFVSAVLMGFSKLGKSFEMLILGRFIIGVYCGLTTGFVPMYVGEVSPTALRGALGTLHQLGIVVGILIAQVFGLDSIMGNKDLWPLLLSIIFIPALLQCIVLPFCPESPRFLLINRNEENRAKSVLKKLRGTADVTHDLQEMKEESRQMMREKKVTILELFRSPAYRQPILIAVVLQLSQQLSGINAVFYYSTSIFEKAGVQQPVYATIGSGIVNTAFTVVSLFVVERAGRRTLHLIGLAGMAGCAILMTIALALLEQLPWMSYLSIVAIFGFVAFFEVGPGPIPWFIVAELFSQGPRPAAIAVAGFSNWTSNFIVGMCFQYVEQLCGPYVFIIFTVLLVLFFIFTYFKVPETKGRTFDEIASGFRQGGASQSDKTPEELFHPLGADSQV

One experiment concerns the target Solute carrier family 2, facilitated glucose transporter member 1 (Homo sapiens) (UniProt P11166). Put plainly: ST_JUDE_LEISH: Cytotoxicity at 2uM final concentration against transgenic Leishmania Mexicana promastigotes LmGLUT1 that are glucose transport deficient and complemented with the human glucose transporter GLUT1. Activity is measured by DNA content using SYBR green in vitro. It is filed as functional.
Consider `COc1ccc(CNC2CCN(C)CC2)cc1-c1ccc(S(=O)(=O)NCCN2CCCC2)s1`, for which the inhibition is -3.47%.
Still for that read-out and setting: the same measure for `CC(=O)Nc1ncc(C(=O)Nc2cccc(-c3ccc(-c4nc5cc(C(F)(F)F)ccc5[nH]4)s3)c2)s1`: 3.37%; for `O=C(NCCCCN1CCC(c2nc3ccccc3s2)CC1)c1cc2ccccc2[nH]1`: 3.02%; for `Cc1ccc(C)c(C2CCN(CCCCNC(=O)c3ccc(NC(=O)c4ccc(Cl)cc4)cc3)CC2)c1`: -1.18%.
Still for that read-out and setting: the same measure for `Cc1cc(N)nc2ccc(-c3ccc(CN)cc3)cc12`: 9.09%; for `CCCCCCCNCCNc1cc(C)nc2ccccc12`: 2.03%; for `CN(C)c1ccc(-c2ccc(C(=O)NC3CCN(Cc4ccc(C(C)(C)C)cc4)CC3)s2)cc1`: 2.66%.
For `CN1CCCN(Cc2ccc(-c3cccc(NC(=O)c4ccc(C#N)cc4)c3)cc2)CC1`, the inhibition was found to be 1.03%.
Regarding `Oc1ccc(CN2CCC(NCc3cccc(C(F)(F)F)c3)CC2)cc1`, the inhibition was found to be 11.3%.
Consider `COCCCNC(=O)c1ccc(O)c(-c2cc(Cl)cc(Cl)c2)c1`, for which the inhibition worked out at 0.32%.
With `O=C(NC1CCN(Cc2ccccc2)CC1)c1ccc(-c2nc3cc4ccccc4cc3[nH]2)s1`, the inhibition was determined as 3.9%.
On the same count and under the same terms, with `CCN1CCC(N(Cc2ccc(-c3ccc(C(F)(F)F)cc3)cc2)C(=O)Cn2c(CCc3cccc(F)c3F)cc(=O)c3ccccc32)CC1` the figure was -0.63%; with `CC(C)(C(=O)Nc1ccc(C2CCC(NCC3CC3)CC2)c(Cl)c1)c1ccc(C(F)(F)F)cc1` (stereo not given), 0.29%; with `O=C(Nc1ccc2c(c1)CN(Cc1ccc(N3CCCC3)o1)CCC2)c1cncs1`, 1.6%.
On the same count and under the same terms, with `COc1ccccc1NC(=O)Nc1cccc(-c2cccc(-c3nc4cccc(C)c4[nH]3)c2)c1` the figure was -1.43%.
Same read-out and setting: the same measure for `CC(=O)N(C)C1CCN(Cc2ccc(-c3ccc(-c4nc5cc(F)ccc5[nH]4)s3)cc2)C1` (stereo not given): 8.07%; for `Nc1ncc(Cc2cc(Cl)c(N)c3ncccc23)c(N)n1`: 2.6%.
`CCc1cc(Br)c2c(c1)C(NCCCNc1cc(=O)c3ccccc3[nH]1)CCN2` (stereo not given): the inhibition turned out to be 3.82%.
For `CS(=O)(=O)c1ccc2c(c1)CCN(CCC1CCC(NC(=O)C(=Cc3cccc(C#N)c3)c3ccc(-c4ccccc4)cc3)CC1)CC2` (stereo not given), the inhibition is 1.14%.
The same measure, in the same setting: with `Fc1ccc2c(NN=CC=Cc3ccccc3)ccnc2c1` the figure was 12.7%; with `O=S(=O)(Nc1cccc(CCN2CCCCC2CCN2CCCC2)c1)c1ccc(Oc2ccccc2)cc1` (stereo not given), -2.34%.
Still for that read-out and setting: the same measure for `Cc1c(F)cc(C(=O)NC2CC2)cc1-c1ccc2c(cnn2S(=O)(=O)c2ccc(F)c(F)c2)c1`: 5.87%.
Same read-out and setting: the same measure for `O=S(=O)(NCCN1CCCC1)c1ccc(-c2cccc(CNCc3ccccc3)c2)s1`: -2.31%.
`COc1ccc2[nH]ccc(=NN=Cc3ccncc3)c2c1`: the inhibition is 3.57%.
With `CCN(CC)CCN1C(=O)c2oc3ccc(Cl)cc3c(=O)c2C1c1ccc(SC)cc1` (stereo not given), the inhibition was -3.16%.
As to `C=CC[C@H](C[C@H](O)[C@H](Cc1ccccc1)NC(=O)c1ccc(-c2cccnn2)cc1)C(=O)NC1CCCCC1`, the inhibition is -1.55%.
Still for that read-out and setting: the same measure for `Cc1cccc(CN2CCCN(Cc3ccc(C(=O)Nc4ccc(C)c(F)c4)cc3)CC2)c1`: 1.23%.
Same read-out and setting: with `CC(C)(C)Nc1cc(C2CC2)nc(-c2ccccn2)n1` the figure was 2.01%; with `Cc1cccc2nc(-c3ccc(-c4cccc(CNCc5ccccc5)c4)cc3)[nH]c12`, 16.8%.
The same measure, in the same setting: with `CCOc1cc(Cc2cnc(N)nc2N)cc(Br)c1OC` the figure was 0.49%; with `CC(=O)N/N=C/[C@H](CCc1ccccc1)NC(=O)[C@H](CC(C)C)NC(=O)c1cccc(OCCN2CCOCC2)c1`, 6.39%; with `COc1ccc(Cc2nc(/N=C(\N)Nc3ccccc3)ccc2OC)cc1`, 0.38%.
`CCOC(=O)c1cnc2c(OC)cc(OC)c(Cl)c2c1Nc1cccc(C)c1C`: the inhibition was 0.67%.
Same read-out and setting: the same measure for `COc1ccc(NC(=O)Nc2cccc(-c3ccc(-c4nc5cc(C(F)(F)F)ccc5[nH]4)cc3)c2)cc1`: 0.43%; for `O=C(Cc1c[nH]cn1)Nc1cccc(-c2cccc(-c3nc4ccccc4[nH]3)c2)c1`: 9.66%; for `O=S(=O)(Nc1cc2c(cc1O)CCNCC2)c1ccc(-c2ccc(Cl)cc2)cc1`: 3.27%.
The same measure, in the same setting: with `Fc1cccc(COc2ccc(Nc3ncnc4cc(/C=C/[C@@H]5CCCN5)sc34)cc2Cl)c1` the figure was 5.81%; with `N=c1ccn(CC(=NO)c2ccc(Cl)c(Cl)c2)cc1`, 0.09%; with `O=C(Cn1c(CCc2cccc(F)c2F)nc(=O)c2ccccc21)N(CCN1CCCC1)Cc1ccc(-c2ccc(C(F)(F)F)cc2)cc1`, 0.45%.
The same measure, in the same setting: the same measure for `CN1CCCC(CN2CCN(Cc3ccc(-c4cccc(-c5nc6ccccc6[nH]5)c4)cc3)CC2)C1` (stereo not given): 3.67%.

A further experiment deals with Hexose transporter 1 (Plasmodium falciparum) (UniProt O97467). Put plainly: ST_JUDE_LEISH: Cytotoxicity at 2uM final concentration against transgenic Leishmania Mexicana promastigotes LmPfHT that are glucose transport deficient and complemented with the Plasmodium falciparum hexose transporter. Activity is measured by DNA content using SYBR green in vitro. The experiment is classed as functional.
In the case of `COc1ccc(CNC2CCN(C)CC2)cc1-c1ccc(S(=O)(=O)NCCN2CCCC2)s1`, the inhibition was -0.23%.
Consider `CC(=O)Nc1ncc(C(=O)Nc2cccc(-c3ccc(-c4nc5cc(C(F)(F)F)ccc5[nH]4)s3)c2)s1`, for which the inhibition worked out at 4.16%.
Still for that read-out and setting: with `O=C(NCCCCN1CCC(c2nc3ccccc3s2)CC1)c1cc2ccccc2[nH]1` the figure was 0.13%; with `Cc1ccc(C)c(C2CCN(CCCCNC(=O)c3ccc(NC(=O)c4ccc(Cl)cc4)cc3)CC2)c1`, 0.21%; with `Cc1cc(N)nc2ccc(-c3ccc(CN)cc3)cc12`, 6.77%.
Still for that read-out and setting: with `CCCCCCCNCCNc1cc(C)nc2ccccc12` the figure was 7.41%.
Same read-out and setting: the same measure for `CN(C)c1ccc(-c2ccc(C(=O)NC3CCN(Cc4ccc(C(C)(C)C)cc4)CC3)s2)cc1`: 1.51%; for `CN1CCCN(Cc2ccc(-c3cccc(NC(=O)c4ccc(C#N)cc4)c3)cc2)CC1`: 4.1%.
As to `Oc1ccc(CN2CCC(NCc3cccc(C(F)(F)F)c3)CC2)cc1`, the inhibition worked out at 13.7%.
On to `COCCCNC(=O)c1ccc(O)c(-c2cc(Cl)cc(Cl)c2)c1`, for which the inhibition was -2.5%.
The same measure, in the same setting: with `O=C(NC1CCN(Cc2ccccc2)CC1)c1ccc(-c2nc3cc4ccccc4cc3[nH]2)s1` the figure was 2.65%.
As for `CCN1CCC(N(Cc2ccc(-c3ccc(C(F)(F)F)cc3)cc2)C(=O)Cn2c(CCc3cccc(F)c3F)cc(=O)c3ccccc32)CC1`, the inhibition is -0.01%.
On the same count and under the same terms, the same measure for `CC(C)(C(=O)Nc1ccc(C2CCC(NCC3CC3)CC2)c(Cl)c1)c1ccc(C(F)(F)F)cc1` (stereo not given): 0.31%; for `O=C(Nc1ccc2c(c1)CN(Cc1ccc(N3CCCC3)o1)CCC2)c1cncs1`: 1.62%.
The same measure, in the same setting: the same measure for `COc1ccccc1NC(=O)Nc1cccc(-c2cccc(-c3nc4cccc(C)c4[nH]3)c2)c1`: 0.52%; for `CC(=O)N(C)C1CCN(Cc2ccc(-c3ccc(-c4nc5cc(F)ccc5[nH]4)s3)cc2)C1` (stereo not given): 5.96%.
The same measure, in the same setting: with `Nc1ncc(Cc2cc(Cl)c(N)c3ncccc23)c(N)n1` the figure was 2.88%; with `CCc1cc(Br)c2c(c1)C(NCCCNc1cc(=O)c3ccccc3[nH]1)CCN2` (stereo not given), 2.76%.
Turning to `CS(=O)(=O)c1ccc2c(c1)CCN(CCC1CCC(NC(=O)C(=Cc3cccc(C#N)c3)c3ccc(-c4ccccc4)cc3)CC1)CC2` (stereo not given), the inhibition is 2.77%.
Same read-out and setting: the same measure for `Fc1ccc2c(NN=CC=Cc3ccccc3)ccnc2c1`: 9.84%; for `O=S(=O)(Nc1cccc(CCN2CCCCC2CCN2CCCC2)c1)c1ccc(Oc2ccccc2)cc1` (stereo not given): 1.13%.
Take `Cc1c(F)cc(C(=O)NC2CC2)cc1-c1ccc2c(cnn2S(=O)(=O)c2ccc(F)c(F)c2)c1`: the inhibition was 5.31%.
Same read-out and setting: with `O=S(=O)(NCCN1CCCC1)c1ccc(-c2cccc(CNCc3ccccc3)c2)s1` the figure was -2.12%.
Turning to `COc1ccc2[nH]ccc(=NN=Cc3ccncc3)c2c1`, the inhibition turned out to be 3.95%.
Take `CCN(CC)CCN1C(=O)c2oc3ccc(Cl)cc3c(=O)c2C1c1ccc(SC)cc1` (stereo not given): the inhibition was -2.27%.
Take `C=CC[C@H](C[C@H](O)[C@H](Cc1ccccc1)NC(=O)c1ccc(-c2cccnn2)cc1)C(=O)NC1CCCCC1`: the inhibition was -0.85%.
The same measure, in the same setting: with `Cc1cccc(CN2CCCN(Cc3ccc(C(=O)Nc4ccc(C)c(F)c4)cc3)CC2)c1` the figure was 4.06%; with `CC(C)(C)Nc1cc(C2CC2)nc(-c2ccccn2)n1`, 4.26%; with `Cc1cccc2nc(-c3ccc(-c4cccc(CNCc5ccccc5)c4)cc3)[nH]c12`, 9.57%.
`CCOc1cc(Cc2cnc(N)nc2N)cc(Br)c1OC`: the inhibition is 2.73%.
Same read-out and setting: the same measure for `CC(=O)N/N=C/[C@H](CCc1ccccc1)NC(=O)[C@H](CC(C)C)NC(=O)c1cccc(OCCN2CCOCC2)c1`: 8.07%; for `COc1ccc(Cc2nc(/N=C(\N)Nc3ccccc3)ccc2OC)cc1`: 1.68%; for `CCOC(=O)c1cnc2c(OC)cc(OC)c(Cl)c2c1Nc1cccc(C)c1C`: -0.69%.
The same measure, in the same setting: with `COc1ccc(NC(=O)Nc2cccc(-c3ccc(-c4nc5cc(C(F)(F)F)ccc5[nH]4)cc3)c2)cc1` the figure was -0.19%; with `O=C(Cc1c[nH]cn1)Nc1cccc(-c2cccc(-c3nc4ccccc4[nH]3)c2)c1`, 12.8%; with `O=S(=O)(Nc1cc2c(cc1O)CCNCC2)c1ccc(-c2ccc(Cl)cc2)cc1`, -0.71%.
On to `Fc1cccc(COc2ccc(Nc3ncnc4cc(/C=C/[C@@H]5CCCN5)sc34)cc2Cl)c1`, for which the inhibition is 0.95%.
Still for that read-out and setting: with `N=c1ccn(CC(=NO)c2ccc(Cl)c(Cl)c2)cc1` the figure was 2.8%; with `O=C(Cn1c(CCc2cccc(F)c2F)nc(=O)c2ccccc21)N(CCN1CCCC1)Cc1ccc(-c2ccc(C(F)(F)F)cc2)cc1`, 0.38%; with `CN1CCCC(CN2CCN(Cc3ccc(-c4cccc(-c5nc6ccccc6[nH]5)c4)cc3)CC2)C1` (stereo not given), 2.47%.
